Screening data from PubChem BioAssay.
Choline anaer gr – blocks anaerobic gram-negative growth on choline | Gram-negative bacterium anaerobic choline minimal medium, absorbance growth; hits give low values | calls only | actives 0.2% (n = 55,000); call rule not given here
Large screens that a line does not name were inactive; ! = not active in a repeat. Many of the other results were omitted from the sample, so hits are more common in it than they were.

CC(C)c1nnc(-c2ccc(S(=O)(=O)N3CCCC3)o2)o1	none
CCc1nc2onc(C)c2c(=O)n1CC(=O)N1CCCC1	none
O=S(=O)(c1ccc(Br)cc1)N1CCN(c2ccc(N3CCCC3)nn2)CC1	none
CCCc1nn2c(=O)cc(CN(C)C3CCCCC3)nc2s1	none
C=C1C(CO)C(O)CC1n1cnc2c(=O)[nH]c(N)nc21 (configuration not stated)	none
Cc1cc(C)cc(N(CC(=O)NC2CC2)S(=O)(=O)c2c(C)nn(C)c2C)c1	none
O=C(c1ccc(NC2CCCC2)nn1)N1CCc2ccccc21	none
COc1ccc(OCc2nnc3sc(-c4cc5ccccc5[nH]4)nn23)cc1	none
CCCCN(C)c1ccc(NC(=O)C2CC2)c(C(=O)O)c1	none
Cc1cc(SCC(=O)NC(C)c2ccccc2)n2ncc(-c3ccc(F)cc3)c2n1 (configuration not stated)	none
CC(C)c1ccc(-c2noc(SCC(=O)NCC3CCCO3)n2)cc1 (configuration not stated)	Choline anaer gr active
NC[C@@H]1O[C@H](C23CC4CC(CC(C4)C2)C3)Cc2c1ccc(O)c2O	Choline anaer gr active!
O=C1C(=O)N(C2CCN(C(=O)c3ccc(Cl)cc3)CC2)CCN1Cc1cccc(F)c1	none
NC(=O)CN1C(=O)CSc2ccc(C(=O)N3CCCC3)cc21	none
CCN(C(=O)c1c(C)oc2ncnc(N3CCCCC3)c12)c1cc(C)ccc1C	Choline anaer gr active
CCN1CCc2nc(NC(=O)c3ccc(S(=O)(=O)N4CCc5ccccc5C4)cc3)sc2C1	Choline anaer gr active
CCc1nc(OCC(=O)Nc2cc(C)cc(C)c2)c2ccccc2n1	none
Cc1oc2ncnc(N3CCCC(C(=O)N4CCN(C5CCCCC5)CC4)C3)c2c1C (configuration not stated)	none
C=Cc1ccc(COc2cc3c(C(=O)OCC)c(CSc4ccccc4)n(C)c3cc2Br)cc1	none
CC(C)CN1CCN(S(=O)(=O)c2ccc(-c3nnc(C(C)C)o3)o2)CC1	Choline anaer gr active
Oc1ccc(C2NCCc3c2[nH]c2ccc(Cl)cc32)cc1 (configuration not stated)	Choline anaer gr active
CC(NC(=O)c1ccc(F)cc1)c1ccc2c(c1)OCCCO2 (configuration not stated)	none
COc1ccc(OC)c(S(=O)(=O)NCc2nc3cccnc3n2C2CCCC2)c1	none
CCOc1ccc(NC(=O)C(C)Sc2nc3c(c(=O)[nH]2)CCCC3)cc1 (configuration not stated)	none
Cc1cc(N2CCN(C)CC2)nc(N2CCN(S(=O)(=O)c3ccc(Br)cc3)CC2)n1	none
Cc1ccc(NC(=O)CCCC2=NS(=O)(=O)c3ccccc3N2)cc1F	Choline anaer gr active
C=CCNC(=O)CSCc1noc(-c2ccc(C)cc2)n1	none
Cc1c(CCNC(=O)c2cccc(F)c2)sc2nc(-c3ccc(F)cc3)nn12	none
CS(=O)(=O)NCCc1csc(-c2ccc(Cl)cc2)n1	none
O=C(Nc1nc2ccccc2s1)c1ccc(S(=O)(=O)N2CCc3ccccc3C2)cc1	none
Cc1ccc(S(=O)(=O)Cc2noc(-c3ccc(Br)cc3)n2)cc1	none
O=C(CCC1=NS(=O)(=O)c2ccccc2N1)NCc1ccc(F)cc1	none
O=C(Nc1ccc2nc3n(c(=O)c2c1)CCCC3)Nc1ccc(Br)cc1F	none
Cc1ncc2c(N3CCOCC3)nccn12	none
CC(=O)NNC(=O)N1Cc2ccccc2Oc2ccc(Cl)cc21	none
CC(C)NC(=O)N1CCC2(C1)C(=O)N(C)c1ccccc12 (configuration not stated)	none
CN(C)CCC=C1c2ccccc2Sc2ccc(Cl)cc21	Choline anaer gr active
Cn1c(=O)c2c(nc3n(-c4ccc(F)cc4)c(-c4ccc(Cl)cc4)cn23)n(C)c1=O	none
Cc1ccc(S(=O)(=O)C=CC#N)cc1	none
CCC(=O)N1CCCN(S(=O)(=O)CC)CC1	none
Cc1csc(-c2cc(S(=O)(=O)NC(C)C)cn2CC(=O)N2CCCCC2)n1	none
CC/C=C\C/C=C\C/C=C\CCCCCCCCCCCC(=O)O	Choline anaer gr active
COc1ccc2c(c1)c(C1=C(c3c[nH]c4ccccc34)C(=O)NC1=O)cn2CCCN(C)C	none
CC(C)(C)c1ccc(S(=O)(=O)/C=C/C#N)cc1	Choline anaer gr active
CCn1c(=O)c2c(C(=O)N3CCOCC3)cc(=O)n(CC)c2n(C)c1=O	none
CCOc1cc(C2NCCc3c2[nH]c2ccc(Cl)cc32)ccc1O (configuration not stated)	Choline anaer gr active
Cc1ccc(C)c(N2CCN(C(=O)C3CCCCN3S(=O)(=O)c3ccc(F)cc3)CC2)c1 (configuration not stated)	none
O=C(Nc1ccc2nc3n(c(=O)c2c1)CCCC3)c1cc2ccccc2[nH]1	none
Cc1cc(N2CCC(C)CC2)nc2ccc(NC(=O)CCC(=O)N3CCCCC3C)cc12 (configuration not stated)	none
COc1ccc(CNc2ccc(C(=O)N3CCc4ccccc43)nn2)cc1	Choline anaer gr active
NC(N)=NC(=O)Cc1c(Cl)cccc1Cl	none
Cc1noc(C)c1C1CCCN1C(=O)c1cc(C2CC2)on1 (configuration not stated)	Choline anaer gr active
